S-ASM inh: Inhibitors of Secretory Acid Sphingomyelinase (S-ASM): qHTS | Potency, µM (top dose mostly 57.5 µM), most hits filed as inhibitors | 340,000 tested, 0.006% active | placental ASM, HMU-PC fluorogenic substrate, 60 min | Sphingomyelin phosphodiesterase (Homo sapiens), P17405 | AID 504937, 2011
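Steps: dispense placental human ASM, pin compound, wait 10 min at room temperature, add HMU-PC0 substrate at 9 uM final, incubate 60 min at 37 °C, add stop solution raising pH to 10, read fluorescence.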
12-LOX inh: Primary qHTS assay for inhibitors of human arachidonate 12S-lipoxygenase (ALOX12): Round 2. Polyunsaturated fatty acid lipoxygenase ALOX12 (Homo sapiens), P18054. purified 12hLO, xylenol orange hydroperoxide absorbance. Potency, µM (titrated, usually from 108 µM), hits mostly inhibitors. 580,000 tested, 1.1% active. AID 1671190, 2021
Target sequence (P18054 whole entry, looked up): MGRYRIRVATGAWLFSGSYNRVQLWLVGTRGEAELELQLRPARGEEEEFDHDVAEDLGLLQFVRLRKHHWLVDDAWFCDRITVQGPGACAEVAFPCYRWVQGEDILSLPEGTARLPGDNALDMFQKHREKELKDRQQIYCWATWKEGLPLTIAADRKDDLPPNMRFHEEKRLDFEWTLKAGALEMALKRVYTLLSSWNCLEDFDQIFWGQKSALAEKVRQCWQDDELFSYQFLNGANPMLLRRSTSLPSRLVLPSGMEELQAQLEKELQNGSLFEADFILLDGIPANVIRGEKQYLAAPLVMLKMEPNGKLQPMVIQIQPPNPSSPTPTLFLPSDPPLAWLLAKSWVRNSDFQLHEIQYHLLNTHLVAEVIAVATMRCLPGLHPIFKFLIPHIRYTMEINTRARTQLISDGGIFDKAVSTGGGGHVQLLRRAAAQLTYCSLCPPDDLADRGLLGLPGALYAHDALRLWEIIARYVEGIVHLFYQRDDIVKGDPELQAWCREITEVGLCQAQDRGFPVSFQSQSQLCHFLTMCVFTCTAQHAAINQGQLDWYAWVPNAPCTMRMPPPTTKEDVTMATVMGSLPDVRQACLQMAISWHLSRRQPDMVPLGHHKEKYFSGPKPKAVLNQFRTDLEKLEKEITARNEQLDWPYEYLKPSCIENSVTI
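Purified human 12hLO at 150 nM in 25 mM Hepes, 0.01% Triton X-100, pH 7.0, preincubated 15 min at room temperature with compound. Reaction started with 40 uM arachidonic acid, 30 min at room temperature. Hydroperoxide measured by Fe-xylenol orange, 573/405 nm absorbance ratio.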
Mm-Cpn inhibitor: Inhibitors of TCP-1 ring complex (TRiC) of Methanococcus maripaludis (MmCpn): qHTS; Chaperonin Mm-Cpn (Methanococcus maripaludis); purified Mm-Cpn ATPase, ADP Transcreener TR-FRET; Potency, µM (highest dose often 76.9 µM), hits mostly inhibitors; 330,000 tested, 0.031% active; AID 504842, 2011; note: nearly all actives have a fitted effect of over 80% in size
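25 nM Mm-CPN + cpd, 10 min 37°C; + 10 uM ATP, 30 min 37°C; buffer 30 mM Tris pH 7.4, 100 mM KCl, 5 mM MgCl2, 1 mM DTT; Transcreener ADP HTRF detection 30 min RT.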
PINK1 expr mod: A Quantitative High throughput Screen to Identify Chemical Modulators of PINK1 Expression | AID 624263, 2012 | 410,000 tested, 0.2% active | PINK1 immunofluorescence, high-content cytometry, 24 h | Potency, µM (series often up to 76.6 µM), hits mostly activators; active = well fitted activation curve with a large enough effect; inconclusive = small, poorly fitted or top-dose-only effect; cell line not stated here; note: nearly all actives have a fitted effect of over 65% in size
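Fluorescence from anti-PINK1 antibody, together with nuclear and cell stains, was scanned on a laser-scanning cytometer. Before staining, stable-line cells were incubated 24 hours with compounds at 5 concentrations; primary antibody 12 h at 10 degrees C.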
p53 reactivation: qHTS assay for re-activators of p53 using a Luc reporter. Potency, µM (highest dose often 92.2 µM), usual class: activators. 320,000 tested, 0.063% active. H1299 p53-A138V BP100-luciferase reporter, luminescence, 24 h; note: nearly all actives have a fitted effect of over 45% in size
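H1299 (p53-null), stable ts p53-A138V + BP100-Luc; 1000 cells/well, Opti-MEM/10% FBS; cpd 4 pt, 1:5; 24 h, 37 deg C, 5% CO2; detection reagent 10 min RT; luminescence.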
CCT chaperon mod: High-Throughput Screening for Modulators of Cytosolic Chaperonin Activity. AID 651819, 2012. activity change, % (test concentration not listed), hits read low. purified chaperonin ATPase assay, HTRF ADP detection, 30 min. 360,000 tested, 0.3% active; in the data active = activity change below about -30%
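First, chaperonin was dispensed at 40 nM or 20 nM final depending on batch activity. Next, compounds were pinned at 76 uM and ATP added at 10 uM. After 30 min at 37 °C, ADP detection reagents ran 30 min at ambient temperature.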
Of the large screens only hits and unclear results are named; the others gave an inactive call; ! = a repeat was not active. A selection: hits, their analogues and other compounds. The true share with any hit is near 1.4%. Unless noted, calls come from the whole dose curve; as a rule, active = well fitted curve in the direction sought with a large enough effect; inconclusive = small, poorly fitted or top-dose-only effect, or another doubt; inactive = no such curve, though single readings can be large; an effect the other way counts as inactive or inconclusive.

Cc1ccc(NC(=O)CN(C)S(=O)(=O)c2ccc3[nH]c(=O)oc3c2)c(C)c1	12-LOX inh inconclusive
CCCCCCCNC(=O)CCC(=O)NCCC	none (no result: S-ASM inh, Mm-Cpn inhibitor, PINK1 expr mod, p53 reactivation, CCT chaperon mod)
CC(CNC(=O)Cn1nc(C(N)=O)c2ccccc2c1=O)(c1ccccc1)c1ccccc1	12-LOX inh 31.6µM (no result: S-ASM inh, Mm-Cpn inhibitor, PINK1 expr mod, p53 reactivation, CCT chaperon mod)
COc1cc(NC(=O)c2ccc(C)cc2C)ccc1NC(=O)c1cccs1	none
c1ccc(-c2nn3c(Cn4cnc5ccccc54)nnc3s2)cc1	12-LOX inh 7.1µM!
CCCCN(C)CCCNC(=O)c1cn(CC)c2ccc(S(=O)(=O)N3CCc4ccccc4C3)cc2c1=O	CCT chaperon mod -59.3
O=C1CCCN1CCC(=O)N1CCCC(CO)(Cc2ccccc2)C1 (configuration not stated)	Mm-Cpn inhibitor inconclusive, p53 reactivation 28.2µM
CC(C)C(=O)Nc1cccc(NC(=S)NC(=O)c2cccs2)c1	none
COc1ccc(-c2nnc(SCC(=O)Nc3ccccc3OC)o2)cc1	PINK1 expr mod inconclusive, p53 reactivation inconclusive
CCCN(Cc1ccc(OCC)c(OCC)c1)C(=O)c1cc2ccccc2oc1=O	none (no result: S-ASM inh, Mm-Cpn inhibitor, PINK1 expr mod, p53 reactivation, CCT chaperon mod)
Cn1c(CSCc2ccccc2Cl)n[nH]c1=S	12-LOX inh inconclusive
CCOC(=O)c1oc2c(C)c(O)ccc2c(=O)c1-c1nc2ccccc2s1	none (no result: S-ASM inh, Mm-Cpn inhibitor, PINK1 expr mod, p53 reactivation, CCT chaperon mod)
O=C(CSC1CCCCC1)c1ccccc1Br	12-LOX inh 35.5µM (no result: S-ASM inh, Mm-Cpn inhibitor, PINK1 expr mod, p53 reactivation, CCT chaperon mod)
COc1ccc(-c2nn(-c3ccccc3)cc2C(=O)NC(=S)NNC(=O)c2ccncc2)cc1	12-LOX inh 31.6µM
CCNC(=O)COC(=O)c1cc(=O)[nH]c2ccccc12	CCT chaperon mod -35
Oc1ccc(-c2n[nH]c(C(F)(F)F)c2-c2ccccc2)c(O)c1	12-LOX inh inconclusive
CNC(=O)c1ccsc1NC(=O)c1ccc(S(=O)(=O)N2CCCc3ccccc32)cc1	Mm-Cpn inhibitor 28.2µM
CNC(=O)CCn1ncc2cc(OC3CCc4cccc(-c5ccc(O)c(F)c5)c43)ccc21 (configuration not stated)	12-LOX inh 50µM (no result: S-ASM inh, Mm-Cpn inhibitor, PINK1 expr mod, p53 reactivation, CCT chaperon mod)
CC(C)(C)c1ccc(-c2cc3ccccn3c2)cc1	12-LOX inh 22µM (no result: S-ASM inh, Mm-Cpn inhibitor, PINK1 expr mod, p53 reactivation, CCT chaperon mod)
Cc1c(Cl)cnc(NC(=O)COC(=O)CNC(=O)c2ccccc2)c1Cl	12-LOX inh inconclusive
O=C(O)c1c(Cl)c(Cl)c(Cl)c(Cl)c1C(=O)N1CCOCC1	12-LOX inh 11µM
CC1Sc2ccc(S(=O)(=O)N3CCC(C(=O)NCc4ccco4)CC3)cc2NC1=O (configuration not stated)	CCT chaperon mod -34
O=c1[nH]c(=S)[nH]c2nc[nH]c12	none (no result: S-ASM inh, 12-LOX inh, Mm-Cpn inhibitor, p53 reactivation, CCT chaperon mod)
O=C(CN1CCCCC1)NN(Cc1ccccc1)c1ccccc1	12-LOX inh 14µM
Cc1ccc(NC(=O)CSc2ccccc2C(=O)Nc2ccc3c(c2)OCCCO3)cc1	12-LOX inh 10µM (no result: S-ASM inh, Mm-Cpn inhibitor, PINK1 expr mod, p53 reactivation, CCT chaperon mod)
Cc1cccc(NCc2n[nH]c(=S)n2-c2ccccc2)c1	12-LOX inh inconclusive
Cc1cnc2c(S(=O)(=O)N3CCNCC3)cccc2c1	none (no result: S-ASM inh, Mm-Cpn inhibitor, PINK1 expr mod, p53 reactivation, CCT chaperon mod)
CC(OC(=O)c1cc(-c2ccco2)nc2ccccc12)C(=O)NC(=O)NC(C)(C)C (configuration not stated)	12-LOX inh 8.9µM (no result: S-ASM inh, Mm-Cpn inhibitor, PINK1 expr mod, p53 reactivation, CCT chaperon mod)
COC(=O)[C@@H](Cc1ccccc1)NC(=O)NCC(c1ccccc1)c1ccccc1	none (no result: S-ASM inh, Mm-Cpn inhibitor, PINK1 expr mod, p53 reactivation, CCT chaperon mod)
CC1Sc2n(c3ccccc3[n+]2C)N=C1c1ccccc1 (configuration not stated)	CCT chaperon mod -34.1
CC1(OC(=O)C2CCCC2)C(=O)C=C2C=C(c3ccsc3)OC=C2C1=O (configuration not stated)	12-LOX inh 7.94µM
O=C(O)c1c2c(nc3ccccc13)/C(=C/c1cccc([N+](=O)[O-])c1)CCC2	12-LOX inh 40µM
Cc1oc2ccn(Cc3ccccc3F)c(=O)c2c1C(=O)NCc1cc(F)cc(F)c1	none (no result: S-ASM inh, Mm-Cpn inhibitor, PINK1 expr mod, p53 reactivation, CCT chaperon mod)
COc1cc(CNCc2cccc3ccccc23)cc(OC)c1	12-LOX inh 0.71µM, PINK1 expr mod inconclusive
